The whole screen tested about 69,000 compounds, of which about 8,600 (12%) showed an effect of 50% or more. The entries come from a sample that favours strong results as a whole.

This experiment has as its system Plasmodium berghei. Nature of the experiment: Screen against P. berghei liver stage (PbLuc), transformed with Luciferase, at 10uM. Conditions: tested at 10 uM. The experiment is classed as functional, HepG2.
For the molecule `Cc1nc(CN2CCC3(CCCN(Cc4cnn(C)c4)C3)C2=O)cs1` (stereo unspecified), the INHIBITION is reported as -0.912%.
Next, `CC(C)C(=O)N1CCC2(COCc3cnc(-c4cccnc4)nc32)C1` (stereo unspecified): 17.7%.
Next, `Cc1ncc(CC(=O)N2CCCCC2CCN2CCCC2)c(=O)[nH]1` (stereo unspecified): 61.8%; `CCC1CN(C(=O)c2cccc(OCc3cscn3)c2)CCO1` (stereo unspecified): 32.025%; `Cc1c(CN2CCOCC2)c(O)n(CCc2ccccc2)c(=O)c1C#N`: 6%.
Regarding `NC1(C(=O)NCC2CCCN(Cc3cccc4nonc34)C2)CCC1` (stereo unspecified), the INHIBITION was found to be 62.8%.
Next, `NCc1cccc(-c2cccnc2C(=O)NCCN2CCCC2)c1`: -8.58%; `CCS(=O)(=O)N1CCC2(CN(c3cccc(C)n3)C2)C1`: 18.5%.
Next, `O=C(NCC(O)c1ccoc1)Nc1cccs1` (stereo unspecified): 19.8%.
Next, `CN(C)CC1CN(C(=O)Cc2ccccc2)Cc2nccn2C1` (stereo unspecified): 31.6%; `CC(C)CN1CCNC(=O)C12CCN(C(=O)c1ccccn1)CC2`: 50.7%; `NCC1CCC(C(NC(=O)CC2CCCCC2)c2ccccn2)CC1` (stereo unspecified): 38.2%.
Regarding `COc1ccc(C(C)NCc2nnc(C)s2)cc1F` (stereo unspecified), the INHIBITION came out at 39.4%.
Turning to `O=C(NCCCO)Nc1cnc2cc(Cl)ccc2c1O`, the INHIBITION stood at 54.4%.
Next, `CCc1ccc(S(=O)(=O)Nc2ccn(CC(=O)OC)n2)cc1`: -74%; `CCn1nc(C)c(S(=O)(=O)N(C)c2ccc(Cl)cn2)c1C`: 0.643%.
For the molecule `O=S(=O)(c1ccccc1)N1CCC2(CCCN2Cc2ccccc2Cl)C1` (stereo unspecified), the INHIBITION was 60.2%.
Next, `O=C(NCc1nc(NC2CCCC2)c2cc(Cl)ccc2n1)c1ccoc1`: 89%.
Next, `c1cncc(C2COC3(CCN(Cc4ccsc4)CC3)C2)c1` (stereo unspecified): 46.1%; `COc1ccccc1CN1CCC(Cc2cnc(CN(C)C)cn2)CC1`: 8.12%; `CO[C@@H]1CCN(c2nnc(C)s2)C[C@@H]1Cc1ccccc1`: 37.8%.
Next, `c1ccc(Cc2nnc(CN3CCCCC3Cn3cncn3)o2)cc1` (stereo unspecified): 24%; `Cc1ccc(-c2nc(CCNC(=O)NC3CCN(C)CC3)co2)cc1`: -9.14%; `Cc1ccnc(C2CCN(CCCOc3ccccc3F)C2)n1` (stereo unspecified): 13.5%.
Turning to `CN(Cc1cc(Br)cn1C)C(=O)Cc1cccnc1`, the INHIBITION worked out at -91.4%.
Next, `Cc1cnn(CC(C)NCc2ccccc2OCc2cccnc2)c1` (stereo unspecified): 13.3%; `CCS(=O)(=O)NC(CCSC)C(=O)Nc1ccc(F)cc1` (stereo unspecified): 38%.
Next, `CN1CC2(CCN(Cc3cccnc3)CC2)c2cc(F)ccc21`: -29.8%.
For `CCc1nnc(CN(CC)C(=O)C2CC(=O)N(C3CCCC3)C2)o1` (stereo unspecified), the INHIBITION amounted to 43.2%.
In the case of `CCOCC1CN(CCOc2ccc(Cl)cc2)Cc2c1cnn2C` (stereo unspecified), the INHIBITION is reported as 19.8%.
Next, `CN1CCCC(c2nc3c([nH]2)CC(C)(C)CNC3=O)C1` (stereo unspecified): -67.3%; `CC(=O)c1cn(CCC(=O)N[C@@H](CC(C)C)C(=O)O)c2ccccc12`: 11.9%.
Turning to `CC(C)c1nccn1-c1cncc(C2CCCN(C3CCCCC3)C2)n1` (stereo unspecified), the INHIBITION is reported as 44.1%.
Next, `O=C(O)c1ccc2ccc(N3CCN(CC4CC4)CC3)n2c1`: 54.1%.
Next, `CC1(C(N)=O)CN(CC2CCOCC2)CCO1` (stereo unspecified): 26.3375%; `Cc1ccccc1CSc1nc(N)cc(N2CC[C@@H](O)C2)n1`: 42.1%; `O=C(C1CCCC1)N1CCCC([C@@H]2C[C@H](C(F)F)n3ncnc3N2)C1` (stereo partly specified): 0.788%.
Next, `Cc1cnccc1NCCNC(=O)[C@H]1CNC[C@H](C(=O)N2CCCC2)C1`: 15.9%; `CC(C)(C)c1cc(NC(=O)CN2CCc3cncnc3C2)on1`: -9.76%; `O=C(N1CCCO1)[C@]12COC[C@H]1CN(Cc1nccs1)C2`: 7.24%.
On to `Cn1nc(CN2CCCCC2)c2c1CN(C(=O)Nc1cccc(F)c1)C2`, for which the INHIBITION is on record as 79.6%.
Next, `CC(CN1CCOCC1)NC(=O)N(C)Cc1ccc(Cl)s1` (stereo unspecified): -12.6%.
Next, `CCc1nccn1-c1cncc(C2CCCN2Cc2ccc(F)cc2)n1` (stereo unspecified): 31.1%; `COc1ccc(F)c(NCc2ccc(C(=O)N(C)C)[nH]2)c1`: -22.6%.
`Cc1cc(-c2cnc(NC3CC3)nc2-c2ccco2)on1`: the INHIBITION is on record as -21.4%.
Next, `COC1C[C@@H]2CN(C(=O)Cc3ccc(C)s3)C[C@@H]2C1` (stereo partly specified): -34.45%; `Cc1cncc(C(=O)N2CCCC(O)(CO)C2)c1` (stereo unspecified): 15.1%; `COC(=O)c1cccnc1N1CCC(Oc2cccc(F)c2)CC1`: 58.4%.
Next, `CC(C)c1n[nH]c(C2CN(C(=O)CCc3cscn3)CCO2)n1` (stereo unspecified): -15.52%.
Next, `c1nc(CCNc2nc(C3CC3)nc3c2CCNCC3)c[nH]1`: -3.77%.
On to `COC[C@]12COC[C@H]1CN(S(=O)(=O)c1cccnc1)C2`, for which the INHIBITION is 33%.
Turning to `COc1ccc(-c2nnc(SC(C)C(=O)NC3CC3)[nH]2)c(OC)c1` (stereo unspecified), the INHIBITION is 37.1%.
Next, `Cc1ccc2c(c1)C(NC(=O)N(C)C)CC21CCN(CC2CC2)CC1` (stereo unspecified): 22.4%; `Cc1ccc(S(=O)(=O)N2C[C@H]3C[C@H](NC(=O)C(C)C)[C@H]3C2)cc1`: 19.6%; `Cc1cccc2c1NC(c1cnc(C3CCC3)s1)NC2=O` (stereo unspecified): 39.3%.
Next, `Cc1ccc(C(=O)N2CCC3(CC2)CCN(Cc2ccccn2)C3=O)o1`: 52.2%; `CC(=O)Nc1ncc(S(=O)(=O)Nc2ccccc2F)s1`: 15.9%; `COC(=O)c1ccc(-c2cc(C(F)(F)F)cc(N(C)C)n2)cc1`: 23.6%.
For the molecule `Cn1cc(C(=O)OCC(N)=O)c(-c2ccc(F)cc2F)n1`, the INHIBITION is on record as 58.6%.
Next, `CCCc1nc(N[C@H]2COC[C@@H]2N2CCCC2)c2cnn(C)c2n1`: 25.8%; `Cc1ccc(F)c(C(=O)Nc2c(C(N)=O)n[nH]c2C)c1`: -18.3%; `O=c1c2c[nH]c(N3CCCCC3)nc-2cn1-c1ccc2c(c1)OCO2`: -22.9%.
Next, `CN(C[C@@H]1CCC[C@@H]2CN(Cc3cccnc3)C[C@@H]21)C1CC1`: -5.63%.
Next, `Cc1cnc(CC2COCCN(C(=O)c3cncnc3)C2)cn1` (stereo unspecified): -13.2%; `Cc1nc(-c2ccco2)ccc1C(=O)NCC(=O)N1CCCCC1`: -5.65%.
Turning to `CCN(C(=O)c1ccc(-n2ncc(C#N)c2N)cc1)C1CCCC1`, the INHIBITION is recorded as 25.1%.

Source of the values: ChEMBL document CHEMBL4513216, “Probing the Open Global Health Chemical Diversity Library for Multistage-Active Starting Points for Next-Generation Antimalarials” (ACS Infect Dis, 2020).
